ULK1 inh – ULK1 kinase inhibitors, primary screen, biochemical, AlphaScreen. Serine/threonine-protein kinase ULK1 (Homo sapiens), O75385. AlphaScreen Atg13 phosphorylation by ULK1, luminescence. inhibition, % at 5.96 µM. 1.9% of 30,000 active. AID 1259251, 2017; in the data active = inhibition above about 43%;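 note: 0% = median of compound wells and 100% = no enzyme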
ASK1 primary – ASK1 kinase inhibitors, primary screen, biochemical, AlphaScreen; Mitogen-activated protein kinase kinase kinase 5 (Homo sapiens), Q99683; AlphaScreen MKK6 phosphorylation by ASK1, luminescence; inhibition, % at 7.44 µM; 0.99% of 22,000 active; in the data active = inhibition above about 35%;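 note: 0% = median of compound wells and 100% = no enzyme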
The depositor's hits bear a star; nt = no result shown. A selection: hits, their analogues and other compounds. The true share with any hit is near 2.5%.

SMILES | ULK1 inh | ASK1 primary
CC(C)NC(=O)c1cccc(NC(=O)Nc2ccc(-c3ncnc4nc[nH]c34)cc2)c1 | 19 | 26
Cc1cnc(Nc2ccc(N3CCNCC3)cc2)cc1Nc1ccccc1C(N)=O | 94* | 3
COc1ccc(Nc2ncc(-c3ccccc3)cn2)cc1 | 4 | nt
CN(C)c1cccc(Nc2nc(NCCOc3ccccc3)c3ncn(CCN4CCCC4=O)c3n2)c1 | 7 | 12
NC(=O)c1ccc(-c2nc(N)c3ncn(CCN4CCCC4=O)c3n2)cc1 | -12 | -20
c1cc(-c2ccc3nc([C@@H]4CCCN4)[nH]c3c2)ccn1 | 6 | -4
Cc1ncn(-c2ccc(Nc3ncc4cccc(-c5ccccc5)c4n3)cc2)n1 | 12 | -74
NC(=O)c1ccc(-c2cc(NCc3cccnc3)nc(N)n2)cc1 | 24 | 2
Oc1cccc2c1CC=CC2 | 10 | nt
Cc1ncn(-c2ccc(Nc3ncc4cccc(-c5ccn[nH]5)c4n3)cc2)n1 | 24 | 16
COc1ccccc1OCc1nc2ccc(-c3cn[nH]c3C)cc2c(=O)[nH]1 | 3 | 25
O=C(NCc1cccnc1)c1ccc2nc(N3CCN(c4ccccn4)CC3)sc2c1 | 4 | -6
CC(O)c1ccc(Nc2nccc(-c3ccc(NS(C)(=O)=O)cc3)n2)cc1 (centres undefined) | 69* | -7
Oc1ccc(CCNc2nc(Nc3ccncc3)nc3nc[nH]c23)cc1 | 51* | -71
CN1CCc2cccc3c2[C@H]1Cc1ccc(O)c(O)c1-3 | 46* | nt
O=c1[nH]ccc2c(S(=O)(=O)N3CCCNCC3)cccc12 | 46* | -18
N[C@@H](Cc1ccc(Br)cc1)C(=O)N1CCC(c2nc(-c3ccncc3)no2)CC1 | 72* | 8
Nc1nc(NCc2cccc(C(F)(F)F)c2)cc(-c2cccs2)n1 | -17 | 2
CCCNC(=O)c1ccc(-c2ccccc2)s1 | 1 | 6
CC(=O)Nc1ccc(Nc2nc(-c3ccc(N4CCOCC4)nc3)nc3nc[nH]c23)cc1 | -11 | 10
Fc1cnc(Nc2ccc(CN3CCCCC3)cc2)nc1-c1cc(N2CCOCC2)cc(C(F)(F)F)c1 | -14 | 8
CO/N=C(\C(=O)O)c1csc(NC(=O)CCl)n1 | 17 | nt
Fc1cc(-c2ccnc(Nc3ccc(N4CCOCC4)cc3)n2)cc(N2CCOCC2)c1 | 5 | 33
CC(C)n1c(-c2cccs2)nc2c(NCCc3ccc(O)cc3)ncnc21 | -13 | 9
Oc1c(I)cc(I)c2cccnc12 | 51* | nt
SMILES | ULK1 inh | ASK1 primary
Cc1ncn(-c2ccc(Nc3ncc4cccc(-c5cncnc5)c4n3)cc2)n1 | 14 | 10
CC(=O)Nc1ccc(Nc2nc(Nc3ccncn3)nc3c2ncn3-c2ccccc2)cc1 | -49 | 5
CC(=O)Nc1ccc(Nc2cc(Nc3ccncn3)ncn2)cc1 | 62* | 11
c1cn(-c2ccc(Nc3nc(Nc4ccc(N5CCOCC5)cc4)c4ncn(-c5ccsc5)c4n3)cc2)cn1 | 46* | 21
FC(F)(F)c1ccc(Nc2nccc(Nc3ccc4c(c3)OCO4)n2)cc1 | -22 | 13
Cn1ncnc1-c1ccccc1Nc1nc(Nc2ccc(N3CCOCC3)cc2)ncc1Cl | 78* | -8
COc1cc(Nc2cc(Nc3ccncc3)ncn2)cc(OC)c1OC | 62* | 17
COc1cc2nc(Nc3ccccc3)nc(Nc3ccccc3)c2cc1OC | -12 | 16
Fc1cc(N2CCOCC2)ccc1Nc1nccc(-c2cncc(N3CCOCC3)c2)n1 | 30 | 15
Cc1cnc(Nc2ccc(N3CCOCC3)cc2)nc1NCCCN1CCCC1=O | 44* | -7
CC(C)n1cnc2c(Nc3ccc(Oc4ccccc4)cc3)nc(-c3ccc(C(=O)NC4CC4)cc3)nc21 | 26 | 1
COc1ccc(-c2nc(C)cc(Nc3ccc(Oc4ccccc4)cc3)n2)cc1 | -18 | 11
Cc1cnc(Nc2cccc(N(C)C)c2)nc1NCCCN1CCCC1=O | 20 | -8
COc1ccc(-c2nc(NC3CCN(Cc4ccccc4)CC3)c3ncn(-c4ccccc4)c3n2)cc1 | -30 | 23
CC(C)NC(=O)c1cccc(NC(=O)Nc2ccc(-c3ncnc4[nH]ccc34)cc2)c1 | 47* | 15
CCN(CC)c1cc(-c2ccc(F)cc2)nc(-c2ccncc2)n1 | -2 | nt
COc1cc(Nc2nc(Nc3ccncn3)ncc2C)cc(OC)c1OC | 15 | 23
C=C1c2cccc(O)c2C(O)=C2C(=O)[C@]3(O)C(O)=C(C(N)=O)C(=O)[C@@H](N(C)C)[C@@H]3[C@@H](O)[C@H]12 | 64* | nt
OCCNc1nc(Nc2ccc(-n3ccnc3)cc2)nc2nc[nH]c12 | 56* | -60
CC(C)N(CCNc1nc(Nc2ccc3ncccc3c2)nc2nc[nH]c12)C(C)C | 17 | 7
CN(C)c1cccc(Nc2nc(NC3CC3)c3[nH]cnc3n2)c1 | 43* | 34
NC(CO)C(=O)O (centres undefined) | 2 | nt
c1ccc(Nc2nc(Nc3ccc(N4CCOCC4)cc3)nc3c2ncn3-c2ccsc2)cc1 | 41 | 29
CC(C)n1cnc2c(NCCO)nc(Nc3ccccn3)nc21 | 9 | -8
Nc1nccc(-c2ccc3nc(C4COc5ccc(C(=O)NCCN6CCOCC6)cc5C4)[nH]c3c2)n1 (centres undefined) | -8 | 16
SMILES | ULK1 inh | ASK1 primary
CNC(=O)c1ccccc1Nc1cc(NC(=O)Cc2ccc(N)cc2)ncc1C(F)(F)F | 68* | 10
N#Cc1ccc(Nc2nccc(-c3cncc(N4CCOCC4)c3)n2)cc1 | 1 | 24
Cc1n[nH]c(C)c1-c1ccc2nc(C(C)C)[nH]c(=O)c2c1 | 60* | 6
COc1ncc(-c2ccncc2)cc1C(=O)NCC(O)c1ccc(Cl)cc1 (centres undefined) | -17 | -17
Nc1nc(NCCN2CCOCC2)cc(NCc2ccc3c(c2)OCO3)n1 | -2 | 6
CC(=O)Nc1ccc(Nc2nc(-c3ccc(N4CCOCC4)nc3)nc3c2ncn3C(C)C)cc1 | 44* | 10
CC(=O)Nc1ccc(NC(=O)c2cccc(Nc3ccc(-n4ccnc4)cc3)n2)cc1 | 16 | -2
Cc1cnc(N2CCOCC2)nc1NCCN(C(C)C)C(C)C | 7 | -7
Cc1noc(C)c1-c1cc(-c2ocnc2-c2c(C)noc2C)ccn1 | -7 | -5
CC(C)[C@H](O)C(=O)N[C@H]1CC[C@H](C(=O)Nc2ccc3[nH]ncc3c2)C1 | 5 | -1
OCCNc1nc(N2CCOCC2)nc2c1ncn2-c1ccsc1 | 7 | 5
O=C(c1cccc(Nc2nccc(-c3ccc4c(=O)[nH]c(C5CC5)nc4c3)n2)c1)N1CCCC1 | 65* | -17
Oc1ccc(CCNc2nc(Nc3ccc(-n4ccnc4)cc3)nc3nc[nH]c23)cc1 | 50* | -66
CCOC(=O)C1CCN(C(=O)c2cn(C)c3c(=O)n(-c4ccc(F)cc4)c(=O)[nH]c23)CC1 | 4 | nt
CNC(=O)c1cc(F)c(F)cc1Nc1cc(Nc2ccc(N3CCOCC3)cc2OC)ncc1C(F)(F)F | 69* | 8
COC(=O)c1ccc(/C=C/C(=O)c2ccc3c(c2)OCCO3)cc1 | 43* | nt
Cc1cc(NCCN(C(C)C)C(C)C)nc(Nc2ccc3ncccc3c2)n1 | 0 | -4
Cc1cnc(Nc2cccc(N(C)C)c2)nc1NC1CC1 | 46* | 8

Compound activity (PubChem)
